Experimental data taken from PubChem BioAssay (NCATS).
“And” between values parts separate entries of the source, which are not always exact repeats. Identical values can stand only once. Records with an inconclusive call do not appear. Unmarked numbers belong to inactive results. The source made the active and inactive calls. Calls come from the whole dose curve; as a rule, active = well fitted cell-killing curve with a large enough effect; inconclusive = small, poorly fitted or top-dose-only effect, or effect the other way; inactive = no such curve, though single readings can be large or run the other way.

Assay: Viability qHTS for spleen associated tyrosine kinase inhibitor (SYKi) drug resistant MV4-11 cells (AID 1963824); note: nearly all actives have a fitted effect of over 35% in size
Details: SYKi-resistant MV4-11 viability, CellTiter-Glo, 72 h; series mostly up to 45 µM; viability, % of control: at the top concentration
Description: Department of Medicine, Hematology/Oncology
University Hospital Frankfurt, Germany.
Trials have shown promising clinical activity of the selective SYK inhibitor entospletinib in patients with high expressing HOXA9/MEIS1 acute leukemias. As the development of resistance mechanisms is a common problem in the use of targeted drugs, we performed a chemical library screen to identify drug sensitivities in SYK inhibitor resistant AML cells. […] Glucocorticoids are potent immunosuppressants which work in part by inhibiting the transcription of cytokine genes.
Described herein is a viability screen to look for activity in the SYK inhibitor drug resistant cell line against four NCATS compound libraries (MIPE 5.0, NPC, NPACT, and Kinase) totaling 11372 compounds. Active hits were reacquired for confirmation and further secondary assay testing.
SEQUENCE No. (e.g., 1, 2, 3, etc.); […] (e.g., Cells, Incubation, Reagent, etc.); VALUE; DESCRIPTION.
1; Media; 2uL; white, solid-bottom Corning assay plate.
2; Compounds; 23nL; Echo acoustic dispenser.
3; Cell; 5uL; 500 cells per well.
4: Incubation; 72hr; 37 C, 5% CO2, 95% humidity.
5; Reagent; 3uL; CellTiter-Glo reagent (Promega).
6; Incubation; 10min; room temperature.
7; Detection; Luminescence; ViewLux plate reader (PerkinElmer).
NOTES (numbers refer to Sequence numbers above
1. Quantitative high-throughput screening (qHTS) of small molecule compounds was conducted on drug resistant SYKi MV4-11 cell line.
2. Twenty-three nanoliter of small molecule compounds were added to each assay plates using the Echo acoustic dispenser (Beckman Coulter).
3. Cells were seeded into the assay plates at a final density of 500 cells in 5uL of media per well using the Multidrop Combi dispenser.
4. Plates were covered with stainless steel gasketed lids and incubated for 72 hours at standard cell culture conditions.
5. Viability was assessed by adding 3uL of CellTiter-Glo detection reagent (Promega).
6. Plates were covered with gasket lids and incubated for 10 minutes at room temperature.
7. Luminescence was measured on a ViewLux plate reader (PerkinElmer).
Potency is the fitted concentration of half-maximal effect.

SMILES | Potency | viability, % of control
CCOc1cc(C(C)(C)C)ccc1C1=N[C@@](C)(c2ccc(Cl)cc2)[C@@](C)(c2ccc(Cl)cc2)N1C(=O)N1CCN(CC(=O)N2CCOCC2)CC1 | 11.5 µM (active) | 
Cc1ncc([N+](=O)[O-])n1C[C@H](O)CN1CCOCC1 |  | 102%
NS(=O)(=O)c1ccc(N2CCCCS2(=O)=O)cc1 |  | 85.4%
COc1cnc(-n2cnc(C)n2)c2[nH]cc(C(=O)C(=O)N3CCN(C(=O)c4ccccc4)CC3)c12 |  | 88.4%
CCC[C@H](N[C@H]1CCc2cc(F)cc(F)c2C1)C(=O)Nc1cn(C(C)(C)CNCC(C)(C)C)cn1 | 9.2 µM (active) and 6.61 µM (active) | 
[Cl][In]([Cl])[Cl] |  | 83% [at 91.9 µM]
OCC(O)CCO/N=C1/C(c2c(O)[nH]c3ccccc23)=Nc2ccccc21 (stereo not given) | 0.0517 µM (active) | 
O=C(CCN1CCN(CCO)CC1)N1c2ccccc2Sc2ccc(C(F)(F)F)cc21 |  | 82.1%
COc1cc(/C=C/C(=O)O[C@H]2[C@H](O)[C@@H](CO)O[C@@]2(CO)O[C@H]2O[C@H](COC(=O)c3ccc(O)cc3)[C@@H](O)[C@H](O)[C@H]2O)cc(OC)c1OC |  | 75.9% [at 17.3 µM]
CCS(=O)(=O)N1CC(CC#N)(n2cc(-c3ncnc4[nH]ccc34)cn2)C1 | 16.4 µM (active) and 10.5 µM (active) | 
O=C(NCC1CCN(Cc2cccc(Cl)c2)CC1)[C@@H]1CCCN(c2ncnc3c2nc2n3CCCC2)C1 | 10.3 µM (active) | 
FC(F)(F)c1ccc(Nc2nc(-c3c(C(F)(F)F)nc4ccccn34)cs2)cc1 | 0.13 µM (active) | 
CC(C)(C(=O)O)c1ccc(C(O)CCCN2CCC(C(O)(c3ccccc3)c3ccccc3)CC2)cc1 (stereo not given) | inactive | 
Cc1cnc(-c2cnc(NCCNc3ccc(C#N)cn3)nc2-c2ccc(Cl)cc2Cl)[nH]1 | 13 µM (active) | 
CC1OC(O[C@H]2[C@@H](O)C[C@@]3(C)C([C@H](O)C[C@]4(C)C3CC=C3C5CC(C)(C)CC[C@]5(C(=O)OC5OC(CO)C(O)C(O)C5OC5OCC(OC6OCC(OC7OCC(O)C(O)C7O)C(O)C6O)C(OC6OCC(O)(CO)C6O)C5O)CC[C@]34C)[C@]2(C)CO)C(O)C(O)C1O (stereo not given in full) |  | 97% [at 9.25 µM]
C=C1C(=O)O[C@@H]2/C=C(/C)[C@@H](OC(C)=O)C/C=C(\C)C[C@@H](OC(=O)/C(=C/CO)CO)[C@@H]12 | 3.55 µM (active) | 
Cc1cc(C)cc(OCC2CNC(=O)O2)c1 (stereo not given) |  | 80.5%
CCS(=O)(=O)c1ccc(OC)c(C(=O)OC)c1 |  | 84.2%
CC(CN1c2ccccc2Sc2ccccc21)N(C)C (stereo not given) |  | 7.13%
CC1(CO)CCCC2(C)C3COC(=O)C3=CC(O)C12 (stereo not given) |  | 81.4%

SMILES | Potency | viability, % of control
C=C(C)[C@@H]1CC[C@]2(C)CC[C@]3(C)C(CCC4[C@@]5(C)CC[C@H](O)C(C)(C)C5CC[C@]43C)C12 (stereo not given in full) |  | 88% [at 17.3 µM]
CC1(CCOC2OC(CO)C(O)C(O)C2O)CCC23OC2(C1)C(O)CC1C(C)(C(=O)O)CCCC13C (stereo not given) |  | 67.3% [at 17.3 µM]
CCC(O)(C(=O)OCc1ccccc1NC(=O)CCC(=O)O)C(C)O (stereo not given) |  | 93.6%
COc1cc(O)cc2c1C(=O)OC(C)C2 (stereo not given) |  | 71.5%
Cc1ccc(S(=O)(=O)OCC(=O)Nc2ccc(C(=O)O)c(O)c2)cc1 |  | 92.3%
CCN(CCCOc1ccc2c(Nc3cc(CC(=O)Nc4cccc(F)c4)[nH]n3)ncnc2c1)CCOP(=O)(O)O | 58 nM (active) and 372 nM (active) | 
O=C1NC2CCCCN2C12CCN(CCCN1c3ccccc3CCc3ccc(Cl)cc31)CC2 (stereo not given) | 4.61 µM (active) | 
Oc1ccc(/C=C/c2cc(O)cc(O)c2)cc1 | 18.6 µM (active) | 
CC(=O)Nc1ncc([N+](=O)[O-])s1 |  | 69%
O=c1cc(N2CCOCC2)oc2c(-c3cccc4c3sc3ccccc34)cccc12 | 1.86 µM (active) | 
CCc1cncnc1N1CCN(Cc2nc3ccc(C(F)(F)F)cc3[nH]2)CC1 | 5.9 µM (active) | 
OC1(c2ccc(Cl)cc2)CCNCC1 |  | 89.4%
CCOC(=O)c1cccc(CNc2ccc(N(C)C(=O)Nc3ccccc3)cc2)c1 | 11.6 µM (active) | 
COc1ccc(/C=C/C(=O)O[C@@H]2[C@@H](OC(C)=O)[C@@H](OC(C)=O)[C@H](O[C@H]3[C@@H]4C=CO[C@@H](O[C@@H]5O[C@H](CO)[C@@H](O)[C@H](O)[C@H]5O)[C@@H]4[C@@]4(CO)O[C@@H]34)O[C@H]2C)cc1 |  | 104% [at 17.3 µM]
CCCCCCCCCCC(CO)CCCCCCCC (stereo not given) |  | 80.2%
COc1cc2c(cc1OC)CC(=O)N(CCCN(C)C[C@H]1Cc3cc(OC)c(OC)cc31)CC2 |  | 62.5%
CCCC(=O)Nc1ccc(O)c(C(C)=O)c1 |  | 91%
CN(NC(=O)CC(=O)NN(C)C(=S)c1ccccc1)C(=S)c1ccccc1 | 46.1 nM (active) and 4.2 nM (active) | 
CC(C)(C)c1ccc(-c2nc3c(N4CCN(Cc5ccc6nccnc6c5)CC4)cccc3[nH]2)cc1 | 8.2 µM (active) | 
C=C1C2(CCC(=O)OC2(C)C)CC(OC(=O)/C(C)=C/C)C2(C)C13OC14C(=O)OC(C)(C(=O)C12C(=O)OC4C)C3OC(C)=O (stereo not given) |  | 97% [at 17.3 µM]
